Measured values as given in PubChem BioAssay AID588674 (Broad Institute, 2011).
Values joined by “and” are separate entries in the source; they are usually repeats but may differ in a detail not shown here. Equal entries are not always repeated. Out of some 360,000 compounds screened, about 1,800 (0.5%) were called active. The list comes from a sample in which actives are over-represented; it also holds similar structures and randomly drawn compounds. Values without a mark were called inactive.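 Rule for the calls: active = mean inhibition of at least 75% with every replicate also reaching 75%; inconclusive = mean inhibition at least 75% but some replicate below; inactive = mean inhibition below 75%.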

assay: reduction of Shn3 3'UTR firefly luciferase signal, primary screen, Schnurri-3 inhibitor project, cell-based, Clone20 osteoblasts, set 2 (AID 588674); settings: Clone20 osteoblast Shn3 3'UTR firefly luciferase, 24 h; at 12.5 µM; active compounds read high;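 note: 0% = median of neutral control wells and 100% = pilot-screen positive control compound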

Row | SMILES | inhibition
1 | O=C(NCc1cccs1)c1ccc2c(c1)ncn2C1CCCC1 | -25.6%
2 | Cc1cc(-c2n[nH]c(=S)n2/N=C/C(Br)=C/c2ccccc2)n[nH]1 | 90.7% (active)
3 | COc1c(C=O)c(CCN(C)C(=O)c2ccc(F)cc2)cc2c1OCO2 | -0.0815%
4 | COCCn1c(SC(C)C(=O)NC2CC2)nnc1-c1cccc(C)c1 (configuration not stated) | 1.3%
5 | Cc1[nH]c2ccccc2c1-c1ccc(Cl)nn1 | -0.142%
6 | CC(=O)Nc1c2c(nn1-c1cccc(C)c1)CSC2 | -0.825%
7 | CCOc1ccc(NC(=S)N2CCCCCC2)cc1 | -24.3%
8 | O=C(CCl)Nc1cccc(CP(=O)(c2ccccc2)c2ccccc2)c1 | -0.336%
9 | Cc1ncoc1C(=O)NCCC(c1ccccc1)c1ccccc1 | 17.9%
10 | COc1ccc(-c2cc(C(F)(F)F)n3nc(C(=O)N4CCOCC4)c(Cl)c3n2)cc1 | 6.42%
11 | COc1cc(NC(=O)C2=C(C)OCCS2)c(Cl)cc1C(=O)NCCCN1CCCC(C)C1 (configuration not stated) | -6.28%
12 | CS/C(=C\C(=O)c1ccco1)Nc1ccccc1Cl | -15.1%
13 | CC1CC(NC(=S)N(C)C)CC(C)(C)C1 (configuration not stated) | -11.6%
14 | CC(C)(C)Nc1nc(-c2ccccn2)nc2ccccc12 | 89.7% (active)
15 | CCOc1ccc(-n2c(O)c(/C=N/Nc3nc(C)cc(C)n3)c3ccccc3c2=O)cc1 | 90.6% (active)
16 | C/C=C(/C)C(=O)OC1Cc2c(ccc3ccc(=O)oc23)OC1(C)C (configuration not stated) | 17.3%
17 | CC1(C(=O)NS(=O)(=O)c2cccc(OC(F)F)c2)CCN1C(=O)C1CC1 (configuration not stated) | -7.16%
18 | O=C(NC1=CC(=O)c2ccccc2C1=O)c1ccccc1 | 93.6% (active)
19 | Cc1occc(=O)c1OCc1ccc(F)cc1 | -22.9%

Row | SMILES | inhibition
20 | CC(OC(=O)c1cccnc1Cl)C(=O)NC1CCCCC1 (configuration not stated) | -10.8%
21 | C/C(=N\NC(=O)c1ccccc1F)c1ccccn1 | 94.8% (active)
22 | Cn1c2c(c(=O)n(C)c1=O)C1c3ccccc3OCC1C(C)(C)O2 (configuration not stated) | -0.463%
23 | O=C(NN=Cc1ccc2c(c1)CCC2)c1ccccc1O | -68.8%
24 | CNC(=O)c1cccc2nc3ccccc3nc12 | -0.196%
25 | COc1ccccc1NC(=O)COC(=O)Cc1ccc(S(=O)(=O)N2CCCCC2)s1 | -14.6%
26 | O=C(NNc1ccccc1Cl)C(O)(c1cccc(C(F)(F)F)c1)c1cccc(C(F)(F)F)c1 | 20.3%
27 | CCn1c(NCCc2ccc(OC)c(OC)c2)nc2c1c(=O)n(C)c(=O)n2C | 63.1%
28 | COc1ccc(SCc2noc(C(=O)NCC3CCCO3)c2C(=O)O)cc1 (configuration not stated) | 5.13%
29 | Cc1ccc(C)c(NC(=O)CSc2nnc(Cc3cccn3C)n2-c2ccc(F)cc2)c1 | 7.47%
30 | O=C1CSC(c2ccc(Cl)cc2)N1 (configuration not stated) | -10.9%
31 | CC1CCC(N2CC(=O)N(Cc3ccc4c(c3)OCO4)C(c3ccc(F)cc3)C2=O)CC1 (configuration not stated) | 7.77%
32 | COc1ccc(CNc2ncnc3ccccc23)cc1 | 86.1% (active)
33 | COC(=O)CC(CC(=O)OC)n1cccc1 | -11.6%
34 | CC1(C)CC(N2CCN(C(c3ccccc3)c3ccccc3)CC2)=CC(=[N+]2CCCCC2)C1 | 88.3% (active)
35 | Cc1cccc(C(=O)Nc2nnc(S(=O)(=O)N3CCCCCC3)s2)c1 | -6.34%
36 | CCNc1nc(NCC)nc(N(C)n2cnnc2)n1 | 4.63%
37 | COc1cc(CNc2ncnc3c2ncn3[C@H]2CN(Cc3cccs3)C[C@@H](CO)O2)cc(OC)c1OC | -5.77%
38 | COCCCNC(=O)Cn1cc(C(=O)C2CC2)c2ccccc21 | 11.6%

Row | SMILES | inhibition
39 | O=C(CSc1nnnn1-c1ccccc1)NCc1ccco1 | 4.12%
40 | O=C(CN1C(=O)NC2(CCOc3ccccc32)C1=O)Nc1cccc([N+](=O)[O-])c1 (configuration not stated) | 89.4% (active)
41 | Cc1cccc(N2CCN(C(c3ccccc3)c3nnnn3CC3CCCO3)CC2)c1C (configuration not stated) | 20.4%
42 | O=C(Oc1ccccc1)Oc1ccc2c(c1)oc(=O)c1ccccc12 | -6.2% and -3.28%
43 | COc1ccccc1/C=C/C=N/n1c(-c2ccc(Cl)cc2Cl)n[nH]c1=S | -1.5%
44 | COc1ccc(C(N)c2csc(NC(=O)Nc3cccc(C(F)(F)F)c3)n2)cc1 (configuration not stated) | 11.3%
45 | CCCCCCCCCCOC(=O)C[N+](C)(C)CC1CCCCC1O (configuration not stated) | 2.65%
46 | O=C(NCCOc1ccccc1)c1ccccc1F | -74.7%
47 | O=S1(=O)CC(N2CCN(c3ccccn3)CC2)CN1Cc1ccc(F)cc1 (configuration not stated) | 11.2%
48 | C=CCOc1ccccc1NC(=O)CN1C(=O)CNC1=O | -14.9%
49 | CCCOC(=O)c1[nH]c2c(c1C)C(=O)CC(c1cccs1)C2 (configuration not stated) | 24.4%
50 | O=C(O)C(=Cc1ccc([N+](=O)[O-])cc1)CCc1ccccc1 | -2.04%
51 | COc1ccc(Cc2nnc(N/N=C/c3ccccc3O)[nH]c2=O)cc1OC | 91.1% (active)
52 | COc1ccc(-c2ccc(Nc3ccc(S(=O)(=O)N4CCCC4)cc3)nn2)cc1OC | 91.7% (active)
53 | CCOc1ccc(N(C)S(=O)(=O)c2cnc[nH]2)cc1 | 14%
54 | CCCCNc1nc2c(c(=O)n(C)c(=O)n2C)n1Cc1cccc(OC)c1 | 86.7% (active)
55 | CN1OC[C@@H]2CN(C(=O)c3cccc4ccccc34)[C@H](c3ccc(N4CCCCC4)cc3)C[C@@H]21 | -9.07%
56 | Cc1sc2ncnc(SCC(=O)NC3CCS(=O)(=O)C3)c2c1C (configuration not stated) | -6.98%
57 | CC1CN(c2nc(-c3ccccc3)nnc2-c2ccccc2)CC(C)O1 (configuration not stated) | 21%
